In PubChem BioAssay (EPA / NIEHS):
Several values for one entry are separate records, joined by “and”; a condition that tells them apart may be missing. Equal entries are not always repeated. Results filed as inconclusive are left out. Some structures have more than one record in an assay (separate samples or runs), and their calls can disagree. Activity calls are given as the source filed them. The calls were made as follows, unless noted: active = hit-call score of the fitted dose curve at least 0.9, where 1 is the maximum; inactive = score below 0.9.

Key:
[1] = biological target: human RAR-related Orphan Receptor gamma (RORg), RORC (gene 6097) (UniProt P51449); test: ATG_RORg_TRANS: Attagene TRANS-FACTORIAL HepG2 Assay for human RAR-related Orphan Receptor gamma (RORg) (AID 2283011; active = hit-call score of the fitted dose curve at least 0.9, where 1 is the maximum)
Procedure, shortened: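 Activity is scored as increase in GAL4-UAS reporter mRNA over DMSO, detected by fluorescent RT-PCR and capillary electrophoresis in HepG2 cells transiently expressing a RORg-Gal4 chimera, 24 h after dosing.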

[2] = biological target: Retinoic acid receptor RXR-alpha (Homo sapiens) (UniProt P19793); test: ATG_RXRa_TRANS: Attagene TRANS-FACTORIAL HepG2 Assay for human Retinoid X Receptor alpha (RXRa) (AID 2283012; active = hit-call score of the fitted dose curve at least 0.9, where 1 is the maximum)
Procedure, shortened: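 Transient transfection of human HepG2 with multiple GAL4-UAS reporter constructs; 24 h compound exposure; total RNA isolated, reverse-transcribed, PCR-amplified, 6-FAM labelled, HpaI-cut, resolved by capillary electrophoresis. Positive-direction fit versus DMSO.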

[3] = biological target: human Thyroid Receptor alpha (THRa1), THRA (gene 7067) (UniProt P10827); test: ATG_THRa1_TRANS: Attagene TRANS-FACTORIAL HepG2 Assay for human Thyroid Receptor alpha (THRa1) (AID 2283014; active = hit-call score of the fitted dose curve at least 0.9, where 1 is the maximum)
Procedure, shortened: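 First, HepG2 cells receive multiple GAL4-UAS reporter units and the chimeric receptor. They are then dosed for 24 h, after which RNA is reverse-transcribed, amplified, labelled, HpaI-cut and sized by capillary electrophoresis; gain relative to DMSO is scored.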

[4] = read-out: Interleukin-1 alpha (IL1a), IL1A (gene 3552); test: BSK_BE3C_IL1a: BioMAP Diversity Plus: BE3C Assay for Interleukin-1 alpha (IL1a) Biomarker Activity (AID 2283016); conditions: primary human bronchial epithelial cells; actives raise or lower the signal
Procedure, shortened: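 BE3C primary human bronchial epithelium; cpd 24 h; IL-1a by ELISA; bidirectional fit vs DMSO; parallel SRB (0.1% SRB, 10% TCA fix, 560 nm) for cytotoxicity.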

[5] = read-out: Monocyte Chemoattractant Protein-1 (MCP1), CCL2 (gene 6347); test: BSK_3C_MCP1: BioMAP Diversity Plus: 3C Assay for Monocyte Chemoattractant Protein-1 (MCP1) Biomarker Activity (AID 2283017); conditions: primary human endothelial cells (HUVEC); actives raise or lower the signal
Procedure, shortened: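 Endothelial cells from human umbilical vein are dosed with chemical, cultured 24 h, then assayed for MCP-1 by ELISA; both increases and decreases are modelled against DMSO controls.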

[6] = read-out: Monocyte Chemoattractant Protein-1 (MCP1), CCL2 (gene 6347); test: BSK_4H_MCP1: BioMAP Diversity Plus: 4H Assay for Monocyte Chemoattractant Protein-1 (MCP1) Biomarker Activity (AID 2283018); conditions: primary human endothelial cells (HUVEC); actives raise or lower the signal
Procedure, shortened: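 ELISA read-out of MCP-1 from human vascular endothelial primary cells taken at 24 hours after compound exposure. Activity was fitted in both directions relative to DMSO, which served as negative control.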

[7] = read-out: Human Leukocyte Antigen - DR isotype (HLADR), HLA-DRA (gene 3122); test: BSK_3C_HLADR: BioMAP Diversity Plus: 3C Assay for Human Leukocyte Antigen - DR isotype (HLADR) Biomarker Activity (AID 2283019); conditions: primary human endothelial cells (HUVEC); actives raise or lower the signal
Procedure, shortened: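 Endothelial cells from human umbilical vein are treated with test chemical; after 24 h, HLA-DR levels are measured by ELISA. Data are fitted in both directions using DMSO as the baseline.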

[8] = biological target: human Retinoid X Receptor beta (RXRb), RXRB (gene 6257) (UniProt P28702); test: ATG_RXRb_TRANS: Attagene TRANS-FACTORIAL HepG2 Assay for human Retinoid X Receptor beta (RXRb) (AID 2283013; active = hit-call score of the fitted dose curve at least 0.9, where 1 is the maximum)
Procedure, shortened: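 Transfect HepG2 with GAL4-UAS multi-reporter constructs (chimeric NR-Gal4, TRANS format); dose compound 24 h; isolate RNA, RT-PCR, FAM primer extension, HpaI digest; quantify by capillary electrophoresis; positive direction vs DMSO.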

[9] = read-out: E-selectin (Homo sapiens) (UniProt P16581); test: BSK_3C_Eselectin: BioMAP Diversity Plus: 3C Assay for Eselectin Biomarker Activity (AID 2283015); conditions: primary human endothelial cells (HUVEC); actives raise or lower the signal
Procedure, shortened: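 Human vascular endothelium from umbilical vein is exposed to test chemicals for 24 h. E-selectin levels are read by ELISA and compared with DMSO controls.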

Measured: AC50

human Thyroid Receptor alpha (THRa1), THRA (gene 7067), sequence (P10827 whole entry, looked up, the tested form may be a part): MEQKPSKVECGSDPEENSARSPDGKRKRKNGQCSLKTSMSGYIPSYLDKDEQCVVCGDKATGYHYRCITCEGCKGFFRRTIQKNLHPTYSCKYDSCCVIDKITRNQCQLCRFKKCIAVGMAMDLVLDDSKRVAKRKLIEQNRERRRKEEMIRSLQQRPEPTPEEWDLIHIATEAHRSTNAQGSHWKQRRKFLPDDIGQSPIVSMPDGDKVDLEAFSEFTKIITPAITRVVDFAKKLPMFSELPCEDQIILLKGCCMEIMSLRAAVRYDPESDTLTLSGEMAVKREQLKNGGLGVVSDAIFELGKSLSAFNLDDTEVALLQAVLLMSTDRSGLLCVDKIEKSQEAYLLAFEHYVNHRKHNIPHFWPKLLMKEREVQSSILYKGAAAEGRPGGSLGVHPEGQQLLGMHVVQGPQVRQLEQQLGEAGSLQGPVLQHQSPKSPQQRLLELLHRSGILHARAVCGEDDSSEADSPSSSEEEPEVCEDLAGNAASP
E-selectin (Homo sapiens), sequence (P16581 whole entry, looked up): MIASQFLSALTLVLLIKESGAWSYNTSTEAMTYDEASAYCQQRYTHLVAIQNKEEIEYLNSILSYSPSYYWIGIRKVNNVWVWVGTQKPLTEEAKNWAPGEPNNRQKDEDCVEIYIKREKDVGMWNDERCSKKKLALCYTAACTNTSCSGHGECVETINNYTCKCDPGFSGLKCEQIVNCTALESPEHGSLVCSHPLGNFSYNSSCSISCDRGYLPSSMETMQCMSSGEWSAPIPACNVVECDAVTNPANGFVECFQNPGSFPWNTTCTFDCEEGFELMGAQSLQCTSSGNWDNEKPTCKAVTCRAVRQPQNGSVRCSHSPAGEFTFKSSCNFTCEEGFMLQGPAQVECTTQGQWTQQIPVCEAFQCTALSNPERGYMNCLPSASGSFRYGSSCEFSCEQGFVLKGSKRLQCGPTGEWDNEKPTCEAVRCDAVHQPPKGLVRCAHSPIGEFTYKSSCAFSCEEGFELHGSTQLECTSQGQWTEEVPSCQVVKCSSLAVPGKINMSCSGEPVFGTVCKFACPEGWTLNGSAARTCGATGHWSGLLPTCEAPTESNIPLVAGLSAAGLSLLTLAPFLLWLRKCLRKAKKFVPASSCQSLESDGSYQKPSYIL
human RAR-related Orphan Receptor gamma (RORg), RORC (gene 6097), sequence (P51449 whole entry, looked up, the tested form may be a part): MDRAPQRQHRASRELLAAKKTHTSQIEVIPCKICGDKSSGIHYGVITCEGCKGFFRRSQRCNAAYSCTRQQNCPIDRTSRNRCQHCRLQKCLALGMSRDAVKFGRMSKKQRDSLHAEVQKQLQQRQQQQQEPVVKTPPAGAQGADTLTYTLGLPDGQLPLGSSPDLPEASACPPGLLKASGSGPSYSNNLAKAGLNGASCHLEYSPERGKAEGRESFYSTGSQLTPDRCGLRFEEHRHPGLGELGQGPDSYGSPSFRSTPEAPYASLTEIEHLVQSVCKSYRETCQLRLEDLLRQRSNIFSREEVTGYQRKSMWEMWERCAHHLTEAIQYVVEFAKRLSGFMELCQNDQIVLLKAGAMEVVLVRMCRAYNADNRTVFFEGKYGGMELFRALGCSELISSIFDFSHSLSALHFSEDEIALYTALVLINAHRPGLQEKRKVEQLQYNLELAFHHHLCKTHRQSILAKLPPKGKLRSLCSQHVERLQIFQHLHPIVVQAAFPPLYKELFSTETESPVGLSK
Retinoic acid receptor RXR-alpha (Homo sapiens), sequence (P19793 whole entry, looked up, the tested form may be a part): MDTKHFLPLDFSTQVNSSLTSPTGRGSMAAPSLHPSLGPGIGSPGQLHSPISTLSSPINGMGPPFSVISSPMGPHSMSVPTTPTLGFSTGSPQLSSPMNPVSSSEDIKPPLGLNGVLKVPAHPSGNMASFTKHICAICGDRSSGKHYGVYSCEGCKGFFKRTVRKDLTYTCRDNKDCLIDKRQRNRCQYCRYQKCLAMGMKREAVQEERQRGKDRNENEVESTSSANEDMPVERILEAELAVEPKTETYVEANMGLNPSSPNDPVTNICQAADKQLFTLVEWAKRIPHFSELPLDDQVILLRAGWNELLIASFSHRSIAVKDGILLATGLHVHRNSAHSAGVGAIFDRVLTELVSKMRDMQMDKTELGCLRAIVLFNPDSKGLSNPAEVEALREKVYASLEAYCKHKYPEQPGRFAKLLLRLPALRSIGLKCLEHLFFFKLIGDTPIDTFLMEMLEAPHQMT
human Retinoid X Receptor beta (RXRb), RXRB (gene 6257), sequence (P28702 whole entry, looked up, the tested form may be a part): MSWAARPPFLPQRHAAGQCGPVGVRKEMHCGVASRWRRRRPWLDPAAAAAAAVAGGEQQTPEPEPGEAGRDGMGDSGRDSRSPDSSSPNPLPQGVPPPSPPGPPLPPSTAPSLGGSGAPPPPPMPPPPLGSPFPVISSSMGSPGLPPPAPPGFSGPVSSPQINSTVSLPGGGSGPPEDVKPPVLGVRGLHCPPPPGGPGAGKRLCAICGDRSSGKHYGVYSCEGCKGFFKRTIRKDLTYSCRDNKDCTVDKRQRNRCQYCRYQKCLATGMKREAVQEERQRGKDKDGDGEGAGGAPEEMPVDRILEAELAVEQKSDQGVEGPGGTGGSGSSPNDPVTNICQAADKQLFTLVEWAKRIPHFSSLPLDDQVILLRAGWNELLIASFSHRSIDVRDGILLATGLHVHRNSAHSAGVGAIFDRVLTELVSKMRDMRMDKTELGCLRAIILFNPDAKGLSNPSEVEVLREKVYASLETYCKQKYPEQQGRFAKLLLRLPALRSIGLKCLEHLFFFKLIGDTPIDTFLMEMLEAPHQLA

CCOP(=S)(OCC)SCn1nnc2ccccc2c1=O
active: [7] 33.7 µM
not listed: [8] | [9]
inactive: all other assays above

CC(=O)c1ccc(-c2ccccc2)cc1
inactive: [1] | [2] | [8] | [3]

CCCCC(CC)COC(=O)c1c(Br)c(Br)c(Br)c(Br)c1C(=O)OCC(CC)CCCC (stereo not given)
not listed: [8] | [9]
inactive: all other assays above

[N-]=[N+]=[N-]
not listed: [2] | [8] | [9]
inactive: all other assays above

CNC(=O)Oc1ccc(N(C)C)c(C)c1
inactive: [2] | [8]

O=P1(N(CCCl)CCCl)NCCCO1 (stereo not given)
not listed: [2] | [3] | [8]
inactive: all other assays above

O=C(O)C(F)(F)OC(F)(F)C(F)(F)OC(F)(F)F
not listed: [9]
inactive: all other assays above

CC(O)C#N (stereo not given)
inactive: [1] | [2] | [3]

N#Cc1cc([N+](=O)[O-])ccc1N
not listed: [3] | [9]
inactive: all other assays above

CC(C)Nc1ccc(Nc2ccccc2)cc1
inactive: [1] | [2] | [8] | [3]
active: [9] 10.6 µM | [4] 6.48 µM | [5] 9.95 µM | [6] 6.18 µM | [7] 4.45 µM

COP(=O)(O)OC
not listed: [2] | [8] | [9]
inactive: all other assays above

O=c1[nH]c2ccccc2c(=O)o1
inactive: [1] | [2]

O=[N+]([O-])c1cc(Cl)ccc1Cl
inactive: [2] | [8] | [3]

OCC(F)(F)OC(F)(F)C(F)(F)OC(F)(F)C(F)(F)OC(F)(F)CO
active: [8] 17.4 µM | [6] 16.2 µM
inactive: [2] | [3] | [9] | [4] | [5] | [6] | [7]

CCOC(=O)c1ccccc1C(=O)OCC
not listed: [2] | [3]
inactive: all other assays above

O=C(O)C(Cl)Cl
not listed: [8] | [9]
inactive: all other assays above

ClC1=C(Cl)C2(Cl)C3C(Cl)C(Cl)CC3C1(Cl)C2(Cl)Cl (stereo not given)
active: [8] 23.8 µM | [9] 29.7 µM | [5] 34.3 µM | [6] 12.1 µM | [7] 17.5 µM
inactive: [2] | [3] | [4]

O=C(CBr)OCc1ccccc1
inactive: [2]

CCOP(=O)(O)C(N)=O
inactive: [1] | [8] | [3]

Nc1ccc(Cl)cc1
not listed: [9]
inactive: all other assays above

Clc1ccc(Oc2ccccc2)cc1
inactive: [2] | [3]
active: [8] 100 µM

ClC(Cl)(Cl)c1ccccc1
inactive: [2] | [4] | [5] | [6] | [7]

COC(N)=O
inactive: [2] | [3]

OCC(F)(F)OC(F)(F)C(F)(F)OC(F)(F)CO
not listed: [1] | [3]
inactive: all other assays above

CC1(C)CN=C(NN=C(/C=C/c2ccc(C(F)(F)F)cc2)/C=C/c2ccc(C(F)(F)F)cc2)NC1
inactive: [2] | [3]

O=P(Oc1ccccc1)(Oc1ccccc1)Oc1ccccc1
inactive: [2] | [8] | [3] | [4]
active: [5] 33.5 µM | [6] 13.6 µM | [7] 33.1 µM

Cc1ccc([N+](=O)[O-])cc1C
not listed: [1] | [3] | [9]
inactive: all other assays above

FC(F)(F)C(F)(C(F)(F)F)C(F)(F)C(F)(F)CC1CO1 (stereo not given)
not listed: [1] | [8]
inactive: all other assays above

CCOP(=S)(Oc1ccc([N+](=O)[O-])cc1)c1ccccc1 (stereo not given)
inactive: [9] | [4] | [5] | [6] | [7]
active: [8] 2.35 µM

CCCCN(CCCC)N=O
not listed: [1] | [3] | [9]
inactive: all other assays above

O=[N+]([O-])c1ccccc1
active: [8] 10.7 µM
inactive: [4] | [5] | [6] | [7]

O=P(OCC(Br)CBr)(OCC(Br)CBr)OCC(Br)CBr (stereo not given)
active: [4] 29.3 µM | [5] 17.4 µM | [6] 3.45 µM
inactive: [2] | [8] | [3]

CCCCC(CC)COP(=O)(Oc1ccccc1)Oc1ccccc1 (stereo not given)
inactive: [2] | [8]
active: [4] 8.12 µM | [5] 10.6 µM | [6] 7.85 µM | [7] 9.37 µM

O=C(O)C(F)(F)OC(F)(F)C(F)(F)OC(F)(F)C(=O)O
inactive: [8] | [4] | [5] | [6] | [7]

Cc1ccc(O)cc1C
not listed: [1]
inactive: all other assays above

CC(C)(C)N(NC(=O)c1ccc(Cl)cc1)C(=O)c1ccccc1
inactive: [8]

CC(C)(C)c1ccccc1OP(=O)(Oc1ccccc1)Oc1ccccc1
active: [9] 7.83 µM | [5] 20 µM | [6] 13.6 µM | [7] 20 µM
inactive: [2] | [8] | [4]

Oc1ccc(I)cc1
inactive: [2] | [3]

Nc1ccc([N+](=O)[O-])cc1Cl
not listed: [1] | [3]
inactive: all other assays above

CCC1(c2ccccc2)C(=O)N=C(O)NC1=O (stereo not given)
not listed: [1] | [2]
inactive: all other assays above

CCCCN(CCCC)SN(C)C(=O)Oc1cccc2c1OC(C)(C)C2
inactive: [2] | [4]
active: [8] 68.3 µM | [9] 22.9 µM | [5] 30.6 µM | [6] 26 µM | [7] 29.8 µM

CCOS(=O)(=O)OCC
inactive: [3] | [4] | [5] | [6] | [7]

COCCOCCO
inactive: [9] | [4] | [5] | [6] | [7]

CCN(CC)c1ccccc1
not listed: [1] | [2] | [3]
inactive: all other assays above

CCOP(=S)(OCC)SCSc1ccc(Cl)cc1
active: [8] 13.5 µM | [4] 0.212 µM | [6] 8.96 µM | [7] 27.5 µM
not listed: [1]
inactive: all other assays above

C=CC(=O)OCC(F)(F)C(F)F
active: [9] 18.4 µM and 20.4 µM | [7] 41.1 µM and 43.6 µM
not listed: [1] | [8]
inactive: all other assays above

O=S(=O)(c1ccc(O)cc1)c1ccc(O)cc1
inactive: [2] | [3]

c1nc[nH]n1
not listed: [1] | [2] | [3]
inactive: all other assays above

O=S1(=O)OCC2C(CO1)C1(Cl)C(Cl)=C(Cl)C2(Cl)C1(Cl)Cl (stereo not given)
active: [6] 10.1 µM | [7] 24.1 µM
inactive: [2] | [4] | [5]

CCOP(=S)(NC(C)C)Oc1ccccc1C(=O)OC(C)C (stereo not given)
inactive: [2] | [4] | [5] | [6] | [7]
active: [8] 13.3 µM

CCOP(=S)(OCC)SCSCC
active: [8] 48.2 µM
not listed: [1] | [3]
inactive: all other assays above

CCOP(=S)(OCC)SCS(=O)(=O)CC
not listed: [1] | [9]
inactive: all other assays above

Cc1ccc2c(c1N)C(=O)c1ccccc1C2=O
active: [7] 15 µM
not listed: [1] | [9]
inactive: all other assays above

CCCCc1ccccc1
not listed: [1] | [8]
inactive: all other assays above

COP(=O)(CCC(=O)NCO)OC
not listed: [1] | [3] | [8]
inactive: all other assays above

CCOc1ccc(C(C)(C)COCc2cccc(Oc3ccccc3)c2)cc1
not listed: [1] | [9]
inactive: all other assays above

CC(Cc1ccc(OCC(=O)O)cc1)NCC(O)c1csc(C(F)(F)F)n1 (stereo not given)
not listed: [1] | [2] | [3]
inactive: all other assays above

c1ccc2c(c1)Nc1ccccc1S2
active: [8] 3.98 µM
not listed: [1] | [9]
inactive: all other assays above

c1ccc2c(c1)sc1ccccc12
not listed: [1] | [2] | [8]
inactive: all other assays above
